According to PubChem BioAssay (NCATS):
Inconclusive results are not listed. Unmarked numbers belong to inactive results. Active and inactive are the calls of the source. The call rests on the fitted dose curve; in most records, active means well fitted cell-killing curve with a large enough effect; inconclusive means small, poorly fitted or top-dose-only effect; inactive means flat fitted curve, though single readings scatter.

Assay: Quantitative highthroughput screen to assess conditional lethalithy of NOMO1 cells grown in RPMI1640 with dialyzed fetal bovine serum (RPMI+ds) (AID 1963877); further: nearly all actives have a fitted effect of over 30% in size
Details: NOMO1 in RPMI+dialyzed FBS viability, ATP luminescence, 48 h; series mostly up to 45.8 µM; viability: at the top concentration
Excerpt: Assay Provider: Jason Cantor Ph.D.
Department of Biochemistry
University of Wisconsin-Madison, Madison, WI, USA
Chemical screening studies have identified drug sensitivities across hundreds of cancer cell lines but most putative therapeutics fail to translate. Discovery and development of drug candidates in models that more accurately reflect nutrient levels in human blood is a major challenge. Here we performed high-throughput screens in conventional versus Human Plasma-Like Medium (HPLM) to identify compounds that were "missed" when screening using the artificial culture condition. Sets of conditional anticancer compounds spanned phases of clinical development and included non-oncology drugs were assessed. […] We also traced conditional phenotypes for several chemotherapeutics to availability of HPLM-specific metabolites and confirmed others for compounds whose reported targets are encoded by nonessential genes. Our findings establish generalizable strategies for exploiting conditional lethality in HPLM to reveal therapeutic candidates and mechanisms of action in cancer cells.
Described herein are the results of each viability screens against three cell lines: NOMO1 (an acute myeloid leukemia cell line); P12-Ichikawa (a T-cell acute lymphoblastic leukemia); and SEM (a B-cell ALL). Each assay was screened using 3 different cell culture media: homemade human plasma-Like medium with 10% dialyzed fetal bovine serum (HPLM+ds); RPMI1640 with 10% untreated FBS and 5mM glucose (RPMI+s); and RPMI1640 with 10% dialyzed fetal bovine serum and 5 mM glucose (RPMI+ds).
PROTOCOL TABLE (as described by Inglese J, Shamu CE and Guy RK. 2007)
SEQUENCE No. (e.g., 1, 2, 3, etc.); […] (e.g., Cells, Incubation, Reagent, etc.); VALUE and DESCRIPTION.
1; Cells; 5 uL; white, solid bottom 1536-well Greiner assay plate.
2; Compounds; 23 nL; Kalypsis pin tool (Wako USA) equipped with a 1536-well pin head to transfer to the assay plates.
3; Incubation; 48 hours; 37C incubation.
4; Reagent; 3 uL; CellTiter Glo (Promega).
5; Incubation; 5 min, room temperature
6; Detection; Luminescence, Viewlux PerkinElmer.
NOTES (numbers refer to Sequence numbers above)
1. Briefly, 5 ul of cell reagent was dispensed using a Multidrop Combi Dispenser. The NOMO1 and SEM cells were plated at 500 cells/well and the P12-Ichikawa line at 1000 cells/well.
2. After seeding the cells, 23 nL of MIPE 4.1 library compounds (in DMSO) were added to each plate using a Kalypsys 1536 Pintool dispenser. Bortezomib at final concentration of […] and DMSO were added to each plate as positive and negative controls respectively. For each screen, MIPE 4.1 compounds were added over an eleven-point concentration range […] in 3-fold dilutions.
3. Each plate was covered with a stainless steel gasketed lid to prevent evaporation and incubated for 48 hour at 37C, 95% relative humidity, and 5% CO2.
4-5. Three microliter CellTilter-GloTM luminescent substrate mix (Promega) reagent was added to the assay plate and incubated at room temperature for 5 min.
6. The luminescence signal was measured using a ViewLux (PerkinElmer) multiplate reader with a 2 second exposure time per plate. Data for each compound were normalized as percent viability such that measurements for DMSO and the empty well controls in each plate were defined as 100% and 0%, respectively.
Potency means the concentration at half of the fitted maximal effect.

Compound | Potency | viability
CC(C)c1cnn2c(NCc3ccccc3)cc(N[C@@H](CO)[C@H](O)CO)nc12 | 0.743 µM (active) | –
COc1ccccc1OCC(O)CN1CCN(CC(=O)Nc2c(C)cccc2C)CC1 (stereo not given) | – | 94.1%
CCN(CC)CC#CCOC(=O)C(O)(c1ccccc1)C1CCCCC1 (stereo not given) | – | 91.5%
CNCCN(C)Cc1cn[nH]c1-c1ccc(OC2CC(OCCC3CCOCC3)C2)cc1 (stereo not given) | – | 89.8%
Cc1cccc(Nc2nc(-c3ccncc3)cs2)c1 | – | 81.2%
CCOC(=O)[C@H](CCc1ccccc1)N[C@@H](C)C(=O)N1[C@@H](C(=O)O)C[C@H]2CCC[C@@H]21 | 23.5 µM (active) | –
Nc1ncnc2ccccc12 | – | 99.9%
NC[C@H](O)c1ccc(O)c(O)c1 | – | 114%
C[C@]12CCC3=C4CCC(=O)C=C4CC[C@@H]3[C@H]1CC[C@@]2(O)CC#N | – | 112%
CC(=O)OCC(=O)[C@@]1(O)[C@H](C)C[C@H]2[C@@H]3C=C(C)C4=Cc5c(cnn5-c5ccccc5)C[C@]4(C)[C@@H]3[C@@H](O)C[C@@]21C | – | 99.5%
CC[C@H](C)C(=O)O[C@H]1C[C@H](O)C=C2C=C[C@H](C)[C@H](CC[C@@H](O)C[C@@H](O)CC(=O)O)[C@H]21 | – | 101%
CN(C)CCC=C1c2ccccc2COc2ccc(CC(=O)O)cc21 | – | 111%
CC(C=CC(=O)NO)=C[C@@H](C)C(=O)c1ccc(N(C)C)cc1 | 1.87 µM (active) | –
CN[C@@H]1C[C@H]2O[C@@](C)([C@H]1OC)n1c3ccccc3c3c4c(c5c6ccccc6n2c5c31)C(=O)N[C@H]4O | 1.05 µM (active) | –
Nc1nc(OCc2ccccc2)c2[nH]cnc2n1 | – | 104%
O=C1N(c2ccccc2)c2ccccc2C1(Cc1ccncc1)Cc1ccncc1 | – | 96.2%
Cn1cc(C=CC(=O)c2cccc(F)c2)cc1C=CC(=O)NO | – | 88.1%
C[C@@H](O)[C@H]1C(=O)N2C(C(=O)OCOC(=O)C(C)(C)C)=C(SC3CN(C4=NCCS4)C3)[C@H](C)[C@H]12 | 7.43 µM (active) | –
CCC[C@H]1C[C@H](C(=O)N[C@@H]([C@@H]2O[C@@H](SC)[C@@H](O)[C@@H](O)[C@@H]2O)[C@H](C)Cl)N(C)C1 | – | 111%
CC(C)(C)c1cc(C(C)(C)C)c(NC(=O)c2c[nH]c3ccccc3c2=O)cc1O | – | 101%

Compound | Potency | viability
c1ccc(CNc2nc(N3CCOc4ccccc43)nc3c2CCCC3)cc1 | – | 93%
CC(=O)N1CCN(c2ccc(OC[C@H]3CO[C@](Cn4ccnc4)(c4ccc(Cl)cc4Cl)O3)cc2)CC1 | – | 88.5%
C[C@]12C=CC(=O)C=C1CC[C@@H]1[C@@H]2C(=O)C[C@@]2(C)[C@H]1CC[C@]2(O)C(=O)CO | – | 96.1% [at 23.2 µM]
N[C@@H](Cc1cc(I)c(Oc2cc(I)c(O)c(I)c2)c(I)c1)C(=O)O | – | 101%
C#Cc1cccc(Nc2ncnc3cc(OC)c(OCCCCCCC(=O)NO)cc23)c1 | 0.662 µM (active) | –
COc1cc(C=CC(=O)O)ccc1O | – | 113%
O=C(NCc1ccccc1)[C@H](Cc1ccccc1)NC(=O)[C@@H]1O[C@@H]1C(=O)NCCc1ccc(O)cc1 | – | 88.4%
CCn1cc(C(=O)O)c(=O)c2cc(F)c(N3CCNC(C)C3)c(F)c21 (stereo not given) | – | 89.3%
Oc1ccc(C2=Cc3ccc(O)cc3OC2)cc1 | 11.8 µM (active) | –
O=C(Nc1cccc(Nc2ncc(Br)c(NCCc3cnc[nH]3)n2)c1)N1CCCC1 | 11.8 µM (active) | –
CC[C@H]1OC(=O)[C@H](C)[C@@H](O[C@H]2C[C@@](C)(OC)[C@@H](O)[C@H](C)O2)[C@H](C)[C@@H](O[C@@H]2O[C@H](C)C[C@H](N(C)C)[C@@H]2O)[C@](C)(O)C[C@@H](C)CN(C)[C@H](C)[C@@H](O)[C@]1(C)O | – | 86.9%
Cc1cccc(CN2CCN(C(c3ccccc3)c3ccc(Cl)cc3)CC2)c1 (stereo not given) | – | 93.4%
COc1cc(C(C)C)c(Oc2cnc(NC(CO)CO)nc2N)cc1I | – | 98.5%
CCCCC(C=O)NC(=O)C(CC(C)C)NC(=O)OCc1ccccc1 (stereo not given) | – | 91.3%
COc1ccc2c(c1)c(CC(=O)O)c(C)n2C(=O)c1ccc(Cl)cc1 | – | 97.8%
CS(=O)(=O)c1cccc(CNc2nc(Nc3ccc4c(c3)CCC(=O)N4)ncc2C(F)(F)F)c1 | 18.7 µM (active) | –
O=C(CCCCCCC(=O)Nc1ccc([C@H]2O[C@@H](CSc3nc(-c4ccccc4)c(-c4ccccc4)o3)C[C@@H](c3ccc(CO)cc3)O2)cc1)NO | 9.35 µM (active) | –
NC(=O)NO | 4.18 µM (active) | –
Nc1nc(F)nc2c1ncn2[C@@H]1O[C@H](CO)[C@@H](O)[C@@H]1O | 0.372 µM (active) | –
O=c1c(O)c(-c2cc(O)c(O)c(O)c2)oc2cc(O)cc(O)c12 | – | 97.9%
